# From PubChem BioAssay AID686971 (National Center for Advancing Translational Sciences (NCATS), 2013)
# Screen size: about 360,000 compounds; about 7,500 (2.1%) were called active. Entries that show only a call come without a potency. About 8% were inconclusive and are not listed. Calls come from the whole dose curve; as a rule, active = well fitted cell-killing curve with a large enough effect; inconclusive = small, poorly fitted or top-dose-only effect, or effect the other way, or another doubt; inactive = no such curve, though single readings can be large or run the other way. For the sample, actives were picked, then their nearest neighbours and some compounds at random.
# Assay: qHTS for induction of synthetic lethality in tumor cells producing 2HG: qHTS for the HT-1080-IDH1KD cell line
# Conditions: HT-1080 IDH1 knockdown viability, ATP luminescence, 48 h; series mostly up to 46.1 µM
# Outline: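 Knockdown cells (IDH1KD HT-1080) received compounds 2 h after plating at 750 cells/well and were kept 48 h at 37 °C in 5% FBS RPMI. A CellTiter-Glo luminescence read gave % activity for curve fitting.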
# Potency is the fitted concentration of half-maximal effect.
SMILES,Potency,"activity, negative = toxicity"
COc1ccc(NC(=O)CCNC(=O)Cn2cnc3sc4c(c3c2=O)CCCC4)cc1OC,inactive,–
OC[C@@H]1CN(Cc2ccc3c(c2)OCO3)C[C@H](n2cnc3c(NCc4ccco4)ncnc32)O1,inactive,–
CC1=C(C(=O)N(C(C)C)C(C)C)CC(CC(=O)NCC2CCCCC2)C(=O)N1Cc1ccccc1 (configuration not stated),inactive,–
Cc1ccc(-c2nc3ccc(Br)cn3c2Cc2ccccc2C(F)(F)F)cc1,inactive,–
N#CCCN(C(=O)Nc1ccc(Cl)c(Cl)c1)C1CCCCC1,inactive,–
CCn1cc(CN2CCC(C(=O)Nc3cccc(-c4cccc(Cl)c4)c3)CC2)cn1,18.4 µM (active),–
CC(C)n1c(-c2cccs2)nc2ccccc21,inactive,–
CC(=O)c1nn(-c2ccccc2)c(=Nc2ccccc2)cc1C,inactive,–
COc1ccc(CCNC(=S)N2CCN(S(=O)(=O)c3ccc(Cl)cc3)CC2)cc1,inactive,–
Oc1c(Cl)cc(Cl)c(Cl)c1Cc1c(O)c(Cl)cc(Cl)c1Cl,7.31 µM (active),–
CCOc1cc(C=NNC(=O)CCCC(=O)NN=Cc2ccc(O)c(OCC)c2)ccc1O,inactive,–
COc1ccc(C2=NOC(C(=O)NCc3ccco3)C2)cc1OC (configuration not stated),4.47 µM (active),–
CC(=O)c1cc(CN2CCC(C(=O)Nc3cccc(-c4cscn4)c3)CC2)cs1,inactive,–
O=C1CCC(C(=O)OCC(=O)Nc2ccc(OC(F)F)cc2)=NN1,inactive,–
Cc1cc(Br)cn2c(Cc3ccccc3C(F)(F)F)c(C3CCCCC3)nc12,inactive,–
Cc1ccc(C)n1NC(=O)c1ccc([N+](=O)[O-])cc1,inactive,–
CC1=C(C)CC(C(=O)NNC(=O)c2ccccc2O)C(C(=O)O)C1 (configuration not stated),inactive,–
COc1cc2nc(N3CCCN(C)CC3)nc(NC3CC3)c2cc1OC,inactive,–
CCCCOC(=O)Nc1nccs1,inactive,–
O=C(CSc1ncn[nH]1)Nc1ccc(Br)cc1Br,inactive,–
Cc1ccc([C@H]2C[C@H](O)[C@@H](n3cc(COC(=O)c4ccccc4)nn3)CN2C(=O)C2CCCCC2)cc1,inactive,–
COCc1[nH]nc2c1C(C1C=CCCC1)C(C#N)=C(N)O2 (configuration not stated),11.2 µM (active),–
COc1ccc(NC(=O)N(C)C[C@@H]2OCc3cn(nn3)CCCC(=O)N([C@H](C)CO)C[C@H]2C)c(OC)c1,inactive,–
CCOc1ccccc1CNS(=O)(=O)c1cc(-c2cc(C)no2)ccc1C,inactive,–
COc1ccc(CCn2c3c(c(=O)[nH]c2=S)CN(C(C)C)CN3)cc1OC,inactive,–

SMILES,Potency,"activity, negative = toxicity"
CCC1(CC)Cc2ccccc2-c2nc(CCl)[nH]c(=O)c21,inactive,–
COc1ccc(S(=O)(=O)NCCCc2ccccc2)cc1,inactive,–
Cc1cccc(C(=O)OCC(=O)Nc2sccc2C(N)=O)c1C,inactive,–
COc1ccc(CNS(=O)(=O)c2cc(-c3cc(C)no3)ccc2C(C)C)cc1,3.66 µM (active),–
CCCNC(=O)C[C@@H]1CC[C@@H]2[C@H](COC[C@H](O)CN2C(=O)c2cc(Cl)cc(Cl)c2)O1,inactive,–
O=C(CCc1ccccc1)NNc1ccc(F)cc1,2.31 µM (active),–
Cc1nc2c(OCc3ccc(Cl)cc3)cccn2c1N(C)Cc1cccs1,16.4 µM (active),–
CCc1noc(C)c1C(=O)NNC(=O)c1ccc(F)cc1,inactive,–
COc1cccc(/C=C2\C=C(c3ccc(C)cc3)OC2=O)c1OC(C)=O,inactive,–
CCOC(=O)c1ccc(NC(=O)c2nc[nH]c2C(=O)NCc2ccccc2)cc1,inactive,–
CCOC(=O)[C@]12CCCC=C1N(Cc1ccc3c(c1)OCO3)C(=O)[C@H](CC(=O)N1CCN(C(=O)c3ccco3)CC1)C2,inactive,–
CCNC(=O)C1(C)CCCN(Cc2noc(-c3ccccc3OC)n2)C1 (configuration not stated),inactive,–
CC(=O)OCC(C)n1c(=O)c2ccccc2n1C(C)=O (configuration not stated),inactive,–
COc1ccc(C(C(=O)NCc2ccccc2)n2c(=O)c(-c3ccccc3)nc3ccccc32)cc1 (configuration not stated),inactive,–
Cc1ccccc1CN1C(=O)CSCC1(C)C(=O)Nc1c(C)cccc1C (configuration not stated),inactive,–
O=C(OC1CC2CC1[C@H]1CCCCN1C2=O)N1CCOCC1 (some centres not stated),inactive,–
COc1cc2nnn(-c3ccncc3)c2cc1OC,inactive,–
C[C@H](NC(=O)[C@@H]1CCCN1C(=O)[C@@H]1CCCN1C(=O)c1ccccc1)c1ccccc1,inactive,–
c1ccc(C(c2ccccc2)N2CCN(Cc3nnnn3C3CCCCC3)CC2)cc1,inactive,–
Cc1ccc(C(=O)N[C@H](C(=O)N2CCN(c3ncccn3)CC2)C(C)C)cc1,inactive,–
COc1cccc(C(O)c2ncc(-c3ccc4ccccc4c3)[nH]2)c1 (configuration not stated),inactive,–
Cc1cc(OCc2ccc(C(=O)Nc3ccc(C(=O)O)cc3)o2)ccc1Cl,23.1 µM (active),–
CCc1nc2c(=O)[nH]cnc2o1,inactive,–
Cc1cc(NC(=O)CCC(=O)N(c2ccccc2)C(C(=O)NC2CCCC2)c2ccncc2)no1 (configuration not stated),inactive,–
CCN(CCN(C)C)C(=O)c1ccc2nc(C)c(N(C)C(=O)CCc3ccccc3)n2c1,inactive,–

SMILES,Potency,"activity, negative = toxicity"
Cc1sc2nc(-c3ccccc3F)oc(=O)c2c1C,inactive,–
OCCN1CCN(c2ncnc3c2ncn3[C@H]2CN(Cc3ccco3)C[C@@H](CO)O2)CC1,inactive,–
COc1cc(/C=C/C(=O)N2c3ccccc3Sc3ccc(C(F)(F)F)cc32)cc(OC)c1OC,inactive,–
CCN(CC)C(=O)C1=C(C)N(Cc2ccc(OC)cc2)C(=O)C(CC(=O)NCc2ccco2)C1 (configuration not stated),inactive,–
CCCCC[C@H](C)N1C[C@@H](COCc2ccccc2)Oc2cc(N3CC[C@@H](N(C)C)C3)ccc2S1(=O)=O,18.4 µM (active),–
Cc1cc(C(=O)Nc2nnc(C3CC3)s2)c(C)s1,inactive,–
COc1cc(C(O)c2nc(-c3cnn(C)c3)cs2)ccc1F (configuration not stated),inactive,–
C=CCOc1cccc(C2C(C(=O)c3ccc(C)o3)=C(O)C(=O)N2CCN2CCOCC2)c1 (configuration not stated),inactive,–
COc1ccc(NC(=O)CN2C(=O)NC(C)(c3ccccc3)C2=O)cn1 (configuration not stated),inactive,–
CCN1C(=O)[C@H]2[C@@H](c3ccc(C(F)(F)F)cc3)N[C@]3(CCCN(Cc4ccc(Br)cc4)C3=O)[C@H]2C1=O,inactive,–
Cn1nccc1NC(=O)Nc1ccc(OC(F)(F)F)cc1,inactive,–
Cc1ccc(C)c(S(=O)(=O)N2CCN(c3ncnc4sccc34)CC2)c1,4.61 µM (active),–
C[C@H](CO)N1C[C@H](C)[C@H](CN(C)C(=O)Nc2ccc3c(c2)OCO3)Oc2ncc(Br)cc2C1=O,inactive,–
COCCNc1nc(Nc2ccccc2Cl)c2sc(-c3ccccc3)cc2n1,inactive,–
CN(C)c1ccc(Nc2c3c4c(cccc4n(C)c2=O)C(=O)c2ccccc2-3)cc1,4.61 µM (active),–
CC(=O)Oc1ccc(Cn2c(C)c(C(=O)NCc3ccc(C#N)cc3)sc2=O)cc1,inactive,–
Cc1cccc(C)c1-n1nnnc1C(CCc1ccccc1)N1CCN(C/C=C/c2ccccc2)CC1 (configuration not stated),inactive,–
CCOC(=O)N1C(=O)C[C@](Sc2ccc(C)cc2)(C(=O)OC)[C@H]1c1ccccc1,inactive,–
O=C(c1ncn2c1c(=O)[nH]c1ccccc12)N1CCc2ccccc2C1,inactive,–
O=C(NC(c1ccc(-c2ccccc2)cc1)c1cnccn1)C1CCN(CCOc2ccc(Cl)cc2Cl)CC1 (configuration not stated),14.6 µM (active),–
CCOC(=O)c1ccc(NC(=O)c2cccnc2)cc1,14.6 µM (active),–
CCOCCC(=O)Nc1ccc2c(c1)c(=O)n(C)n2-c1ccc2ccccc2c1,1.46 µM (active),–
Cc1ccc(CN2CCC(n3nccc3NC(=O)CCCc3ccccc3)CC2)o1,inactive,–
COc1cc(C(=O)Nn2c(CC(C)C)nc3ccccc3c2=O)cc(OC)c1OC,inactive,–
CCCc1cc(=O)[nH]c(SCC(=O)c2c(N)n(CC(C)C)c(=O)n(C)c2=O)n1,3.26 µM (active),–

SMILES,Potency,"activity, negative = toxicity"
CCNC(=O)C1(C)CCCN(C(=O)c2ccc3ccccc3n2)C1 (configuration not stated),inactive,–
CC1CN(C(=O)CCC(=O)NCc2cccnc2)c2ccccc2O1 (configuration not stated),inactive,–
CCCc1ccc(S(=O)(=O)N2CCN(C(=O)c3cc(C)on3)CC2)cc1,inactive,–
Cc1ccc(C(=O)OCC(=O)NC2CCCCCCC2)cc1C,inactive,–
CSCCC(C(=O)NC(C)(C)C)n1c(-c2ccccc2)nc2ccccc21 (configuration not stated),inactive,–
COC(=O)Cc1ccc(OCC(=O)Nc2ccc(OC(F)(F)F)cc2)cc1,inactive,–
CCOc1cccc(=O)c2c(C)n(CC3CCCO3)c(C)c12 (configuration not stated),inactive,–
NS(=O)(=O)c1ccc(CNC(=O)c2cc(S(=O)(=O)N3CCOCC3)ccc2N2CCCC2)cc1,inactive,–
Oc1c(Cl)cc(Cl)cc1/C=N/c1ncn[nH]1,inactive,–
CCOC(=O)C(C(=O)c1ccccc1)C(c1ccccc1)c1nccc2ccccc12 (configuration not stated),inactive,–
CC1(C2CC2)NC(=O)N(CC(=O)N2CCN(c3ccccc3F)CC2)C1=O (configuration not stated),inactive,–
COC(=O)c1cc(OC)ccc1-c1ccc(OC)cc1,–,-0.423% [at 9.24 µM] (inactive)
Cc1[nH]c2ccccc2c1C(=O)CN1CC(C)CC(C)C1 (configuration not stated),18.4 µM (active),–
O=[N+]([O-])c1ccc(N=Cc2c(O)ccc3ccccc23)cc1,9.2 µM (active),–
CC(C)Nc1ncnc2c1ncn2[C@H]1CN(Cc2ccncc2)C[C@@H](CO)O1,inactive,–
Cc1ccc(Cc2c(-c3ccc(Cl)cc3)nc3c4ccccc4ccn23)cc1,inactive,–
CC1(C)Cc2cccc(OCC(=O)NCc3ccccc3)c2O1,inactive,–
COCCSc1nnc(NC(=O)CCS(=O)(=O)Cc2ccccc2)s1,inactive,–
COc1ccc(-c2nc3ccccc3c(=O)n2CCc2ccc(O)cc2)cc1,inactive,–
COc1cc2ccc(C(C)=O)c(O)c2cc1OC,inactive,–
Cc1ccc(Cc2c(-c3ccccc3)nc3ccc(Cl)cn23)cc1,inactive,–
C[C@@H]1CN([C@H](C)CO)C(=O)CCCn2cc(nn2)CO[C@H]1CN(C)S(C)(=O)=O,inactive,–
